The results in this text go back to PubChem BioAssay (NCI).

What all share (assay): NCI-60 one-dose screen, 48 h (100 = growth as untreated, 0 = no growth, -100 = all killed)
Conditions in all cases: 10 µM unless noted

Assay [1] concerns DU-145 prostate.
The test system of assay [2] is K-562 leukemia.
The test system of assay [3] is MALME-3M melanoma.
Assay [4] deals with MDA-MB-231 breast.
Assay [5] relates to RXF 393 renal.
For assay [6], the system named is SF-268 CNS.
For assay [7], the system named is SF-295 CNS.
The test system of assay [8] is SF-539 CNS.
The test system of assay [9] is UACC-257 melanoma.
The test system of assay [10] is M14 melanoma.

Compounds without any hit were thinned out: in the full panel of roughly 83,000, 20% have a hit.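 Testing used 96-well plates and a 48-hour single-concentration exposure. Example: -40 means 40% of the starting cells died.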 Unmarked numbers belong to inactive results. Active and inactive are the calls of the source. How the source made its calls: active means growth percent below 10; inactive means the rest.

As to `CC[C@H](C)[C@H](NC(=O)c1cccn1C)C(=O)N(C)[C@H](C[C@@H](OC(C)=O)c1nc(C(=O)N[C@@H](Cc2ccccc2)C[C@H](C)C(=O)OC)cs1)C(C)C`, the growth in assay [1] was 5.31% (active); in [2], 6.81% (active); in assay [3], 73.6%; in [4], -13.7% (active); in [5] it was 3.6% (active); in assay [6] it was 19.1%. The growth in assay [7] is 7.85% (active); in assay [8], -12.7% (active); in [9], 51.8%; in assay [10] it was -0.428% (active).

For the compound `CNC(=O)Oc1cccc(C(F)(F)F)c1`, the growth in [1] is 128%; in assay [2], 113%; in assay [3], 140%; in assay [4], 103%; in assay [5], 146%; in assay [6], 118%. In addition, the growth in assay [7] was 130%; in [8], 122%; in [9] it was 102%; in [10], 101%.

Turning to `CCOP1(=O)CC(C)=C(Cl)C(P(=O)(OCC)OCC)C1` (stereo not given), the growth in assay [1] is 109%; in assay [2], 110%; in assay [3] it was 118%; in [4], 87.6%; in assay [5], 74.5%; in assay [6] it was 107%. In addition, the growth in assay [7] is 103%; in assay [8] it was 113%; in [9], 76.9%; in [10], 74.3%.

Take `ClCCN(CCCl)c1ccc(OCc2ccccc2)cc1`: the growth in [1] is 26.3%; in assay [2], 73.3%; in [3], 90.9%; in assay [4], 106%; in [5] it was 82.1%; in assay [6] it was 36%. Moreover, the growth in assay [7] was 10.3%; in [8], 8.54% (active); in assay [9], 74.2%; in assay [10], 41.9%.

On to `CC(=O)OCc1cc[c]([Hg][Cl])o1`, for which the growth is 84.2% in assay [1]; 7.96% (active) in assay [2]; -39.7% (active) in [3]; 26% in assay [4]; -38.7% (active) in [5]; 22.5% in assay [6]. The growth in assay [7] was 78.1%; in assay [8] it was 44.2%; in [9] it was 53.5%; in [10] it was 13%.

Consider `C[C@]12CC[C@H]3[C@@H](CC4SC(N)=NC45C/C(=N/NC(N)=O)CC[C@]35C)[C@@H]1CCC2=O` (stereo not given in full), for which the growth in assay [1] was 31.1%; in assay [2] it was -38.5% (active); in assay [3] it was 3.07% (active); in assay [4], 35.2%; in [5], 7.08% (active); in [6] it was -6.41% (active). The growth in assay [7] is 45.7%; in [8], 87.2%; in assay [9] it was 105%; in assay [10], -51.1% (active).

`CC(=O)Oc1ccccc1C(=O)NCCC[Se]C#N`: the growth was -32.9% (active) in assay [1]; 30.2% in assay [2]; -24.5% (active) in [3]; -38.5% (active) in [4]; -7.78% (active) in assay [5]; -22.3% (active) in assay [6]. Moreover, the growth in assay [7] was -15.7% (active); in assay [8], -72.1% (active); in assay [9], 42.1%; in assay [10], -13.1% (active).

For the compound `CCCC[C@H](NC(=O)[C@H]1CCCN1C)C(=O)N(C)[C@H](C[C@@H](OC(C)=O)c1nc(C(=O)N[C@@H](Cc2ccccc2)C[C@H](C)C(=O)OCC)cs1)C(C)C`, the growth is 12.8% in assay [1]; 9.85% (active) in assay [2]; 49.5% in assay [3]; 3.51% (active) in assay [4]; 25.3% in assay [5]; 25.8% in assay [6]. Also, the growth in assay [7] is 13.3%; in [8] it was 0.375% (active); in assay [9] it was 46.1%; in [10], -12% (active).

`CC12CCC3C(CCC4Cc5[nH]c6ccccc6c5CC43C)C1CCC2O` (stereo not given): the growth in assay [1] was -21.2% (active); in assay [2], 5.1% (active); in assay [3], 48.3%; in assay [4], 37.1%; in assay [5] it was -13.8% (active); in assay [6] it was 47.5%. For the same compound, the growth in assay [7] was -10.7% (active); in assay [8] it was 9.54% (active); in [9], 74.1%; in assay [10] it was 20.6%.

`CC[C@H](NC(=O)[C@H]1CCCCN1C)C(=O)N(C)[C@H](C[C@@H](OC(C)=O)c1nc(C(=O)N[C@@H](Cc2ccccc2)C[C@H](C)C(=O)O)cs1)C(C)C`: the growth is 0.513% (active) in [1]; 6.94% (active) in [2]; 76% in assay [3]; 9.34% (active) in [4]; 43.2% in assay [5]; 30.2% in assay [6]. For the same compound, the growth in [7] is 0.548% (active); in assay [8] it was -12.1% (active); in assay [9] it was 52.9%; in [10], -10.4% (active).

For `CC(=O)O[C@H]1C(=O)[C@@]2(C)[C@H]([C@H](OC(=O)c3ccccc3)[C@]3(O)C[C@H](OC(=O)[C@H](OC(=O)OCC4COC(C)(C)O4)[C@@H](NC(=O)c4ccccc4)c4ccccc4)C(C)=C1C3(C)C)[C@]1(OC(C)=O)CO[C@@H]1C[C@@H]2O` (stereo not given in full), the growth is 22.9% in assay [1]; 19.8% in [2]; 45% in assay [3]; 39.9% in assay [4]; 32.9% in [5]; 61.1% in [6]. Moreover, the growth was 17.5% in assay [7], 24.9% in [8], 59.4% in assay [9] and -14.7% (active) in assay [10].

Take `Nc1ncnc2n[nH]nc12`: the growth in assay [1] is 57%; in [2], 59.6%; in [3], 55.1%; in [4], 74.9%; in assay [5], 75.8%; in assay [6] it was 81%. In addition, the growth was 53.5% in [7], 86.8% in assay [8], 58.1% in assay [9] and 39.8% in [10].

Regarding `COC(=O)[C@@]1(C)CC[C@]2(C)CC[C@]3(C)C4=CC(=O)c5c(cc(O)c(O)c5C)[C@]4(C)CC[C@@]3(C)[C@@H]2C1`, the growth in [1] is 67.1%; in [2], 49%; in [3], 106%; in [4] it was 61.4%; in assay [5], 85%; in [6], 61.7%. In addition, the growth was 49.8% in assay [7], 78% in [8], 41.9% in assay [9] and 66.4% in assay [10].
